According to the supplement of paper PMC12067926:

What was measured:
Assay in all cases: relative growth (AUC of 72 h growth curve relative to DMSO control, dAUC) (ratio); higher = more growth (less inhibition), active = hit call of the paper
Details in all cases: 20 µM;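 active = growth AUC significantly below the DMSO wells by Dunnett test; inactive = the rest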
[1] = system: Prolinoborus 1 (Prolinoborus fasciculus)
Procedure, shortened: (§1)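 Cultures grown to carrying capacity in Luria–Bertani medium, drawn from Icelandic stream sediment and Silwood Park soil isolates and whole sediment communities, were diluted 1:100 into 96-well plates with each chemical at 20 µM (1% DMSO) and read at A600 hourly for 72 h. The spline-integrated area under the growth curve, divided by the mean of the DMSO controls, is reported as relative growth (dAUC). Values are means of three biological replicates.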

[2] = system: Pseudomonas 1 (Pseudomonas baetica)
Procedure, shortened: as §1

[3] = system: Pseudomonas 2 (Pseudomonas vancouverensis)
Procedure, shortened: as §1

[4] = system: Pseudomonas 3 (Pseudomonas mandelii)
Procedure, shortened: as §1

[5] = system: Pseudomonas 4 (Pseudomonas peli)
Procedure, shortened: as §1

[6] = system: Pseudomonas 5 (Pseudomonas baetica)
Procedure, shortened: as §1

[7] = system: Pseudomonas 6 (Pseudomonas sp.)
Procedure, shortened: as §1

[8] = system: Rhizobium 1 (Rhizobium herbae)
Procedure, shortened: as §1

[9] = system: Serratia 1 (Serratia sp. 2015-2462-01)
Procedure, shortened: as §1

[10] = system: Sphingomonas 2 (Sphingomonas sp.)
Procedure, shortened: as §1

| SMILES | relative growth [1] | relative growth [2] | relative growth [3] | relative growth [4] | relative growth [5] | relative growth [6] | relative growth [7] | relative growth [8] | relative growth [9] | relative growth [10] |
| --- | --- | --- | --- | --- | --- | --- | --- | --- | --- | --- |
| C[N+]1(C)CCCCC1 | 0.974 (inactive) | 0.972 (inactive) | 0.981 (inactive) | 1.02 (inactive) | 1.05 (inactive) | 1.04 (inactive) | 1.03 (inactive) | 1.02 (inactive) | 1.03 (inactive) | 0.999 (inactive) |
| Cc1cc(C(F)(C(F)(F)F)C(F)(F)F)ccc1NC(=O)c1cccc(I)c1C(=O)NC(C)(C)CS(C)(=O)=O | 0.933 (inactive) | 0.728 (inactive) | 0.842 (active) | 0.883 (inactive) | 1.13 (inactive) | 0.92 (inactive) | 0.776 (inactive) | 0.937 (inactive) | 1.19 | 0.654 (active) |
| CSc1nc(NC(C)C)nc(NC(C)C)n1 | 0.989 (inactive) | 1.14 (inactive) | 1.02 (inactive) | 1.02 (inactive) | 0.949 (inactive) | 1.03 (inactive) | 1.08 (inactive) | 0.858 (inactive) | 0.983 (inactive) | 0.989 (inactive) |
| OC(Cc1ccccc1Cl)(Cn1nc[nH]c1=S)C1(Cl)CC1 (stereo not given) | 1.02 (inactive) | 1.02 (inactive) | 0.995 (inactive) | 1.01 (inactive) | 1 (inactive) | 0.995 (inactive) | 0.982 (inactive) | 1.07 (inactive) | 1.05 (inactive) | 0.981 (inactive) |
| CC[C@H](C)C1O[C@]2(C=C[C@@H]1C)C[C@@H]1C[C@@H](C/C=C(\C)[C@@H](O[C@H]3C[C@H](OC)[C@@H](O[C@H]4C[C@H](OC)[C@H](NC)[C@H](C)O4)[C@H](C)O3)[C@@H](C)/C=C/C=C3\CO[C@@H]4[C@H](O)C(C)=C[C@@H](C(=O)O1)[C@]34O)O2 (stereo not given in full) | 0.605 (active) | 0.957 (inactive) | 0.971 (inactive) | 1.08 (inactive) | 0.98 (inactive) | 1.16 | 1.19 (inactive) | 0.8 (inactive) | 1.16 | 0.373 (active) |
| N#Cc1c(Cl)c(Cl)c(Cl)c(C#N)c1Cl | 1.04 (inactive) | 0.975 (inactive) | 0.972 (inactive) | 0.967 (inactive) | 1 (inactive) | 1.01 (inactive) | 1.1 (inactive) | 0.17 (active) | 0.92 (inactive) | 0.0279 (active) |
| CN/C(=N\[N+](=O)[O-])NCc1cnc(Cl)s1 | 0.937 (inactive) | 1.1 (inactive) | 0.964 (inactive) | 1.01 (inactive) | 0.974 (inactive) | 1.03 (inactive) | 1.09 (inactive) | 0.902 (inactive) | 0.931 (inactive) | 0.945 (inactive) |
| CC[C@H]1CCC[C@H](O[C@H]2CC[C@H](N(C)C)[C@@H](C)O2)[C@@H](C)C(=O)C2=C[C@@H]3[C@@H](C=C(C)[C@@H]4C[C@@H](O[C@@H]5O[C@@H](C)[C@H](OC)[C@@H](OC)[C@H]5OC)C[C@@H]34)[C@@H]2CC(=O)O1.CC[C@H]1CCC[C@H](O[C@H]2CC[C@H](N(C)C)[C@@H](C)O2)[C@@H](C)C(=O)C2=C[C@H]3[C@@H]4C[C@H](O[C@@H]5O[C@@H](C)[C@H](OC)[C@@H](OC)[C@H]5OC)C[C@H]4C=C[C@H]3C2CC(=O)O1 | 0.832 (inactive) | 1.14 (inactive) | 0.981 (inactive) | 1.04 (inactive) | 1.05 (inactive) | 1.06 (inactive) | 1.01 (inactive) | 0.89 (inactive) | 1.1 (inactive) | 1 (inactive) |
| Fc1ccc(Oc2ccnc3cc(Cl)cc(Cl)c23)cc1 | 1.03 (inactive) | 1.07 (inactive) | 1.02 (inactive) | 1.06 (inactive) | 1.07 (inactive) | 1.01 (inactive) | 1.06 (inactive) | 0.992 (inactive) | 1.01 (inactive) | 0.975 (inactive) |
| CC[C@H](C)[C@H]1O[C@]2(C=C[C@@H]1C)C[C@@H]1C[C@@H](C/C=C(\C)[C@@H](O[C@H]3C[C@H](OC)[C@@H](O[C@H]4C[C@H](OC)[C@@H](O)[C@H](C)O4)[C@H](C)O3)[C@@H](C)/C=C/C=C3\CO[C@@H]4[C@H](O)C(C)=C[C@@H](C(=O)O1)[C@]34O)O2.CO[C@H]1C[C@H](O[C@H]2[C@H](C)O[C@@H](O[C@@H]3/C(C)=C/C[C@@H]4C[C@@H](C[C@]5(C=C[C@H](C)[C@@H](C(C)C)O5)O4)OC(=O)[C@@H]4C=C(C)[C@@H](O)[C@H]5OC/C(=C\C=C\[C@@H]3C)[C@]54O)C[C@@H]2OC)O[C@@H](C)[C@@H]1O | 0.894 (inactive) | 1.05 (inactive) | 1.01 (inactive) | 1.03 (inactive) | 1.02 (inactive) | 1.13 (inactive) | 1.04 (inactive) | 0.807 (inactive) | 0.958 (inactive) | 0.717 (inactive) |
| ClC1C(Cl)C(Cl)C(Cl)C(Cl)C1Cl (stereo not given) | 0.987 (inactive) | 1.04 (inactive) | 0.993 (inactive) | 0.99 (inactive) | 0.982 (inactive) | 1.04 (inactive) | 1.02 (inactive) | 0.826 (inactive) | 0.97 (inactive) | 0.949 (inactive) |
| COP(=O)(NC(C)=O)SC (stereo not given) | 1.03 (inactive) | 1.07 (inactive) | 1.02 (inactive) | 1.08 (inactive) | 1.02 (inactive) | 1.02 (inactive) | 1.14 (inactive) | 0.999 (inactive) | 0.992 (inactive) | 0.94 (inactive) |
| CCC(C)(C)C(=O)OC1=C(c2ccc(Cl)cc2Cl)C(=O)OC12CCCCC2 | 0.952 (inactive) | 1.07 (inactive) | 0.983 (inactive) | 1.04 (inactive) | 1 (inactive) | 1.02 (inactive) | 1.06 (inactive) | 0.97 (inactive) | 0.978 (inactive) | 1 (inactive) |
| COCC(=O)N(c1c(C)cccc1C)C(C)C(=O)OC (stereo not given) | 0.923 (inactive) | 1.06 (inactive) | 1.01 (inactive) | 1 (inactive) | 0.995 (inactive) | 1.02 (inactive) | 1.03 (inactive) | 0.907 (inactive) | 0.994 (inactive) | 1.05 (inactive) |
